Source: PubChem BioAssay (several laboratories)
ABHD5 PLIN5 PPI – inhibitors of human ABHD5-perilipin-5 interaction; inhibition, % at 4 µM; Q00G26+Q8WTS1; AID 602281; Split G. princeps luciferase complementation, luminescence, 4 h; actives 0.78% (n = 360,000);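 active means inhibition above the mean inhibition across every tested compound plus 3 SD, cut at about 22% in these data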;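 further: 0% = DMSO only wells and the 100% control is not disclosed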
KKLEB cytotox – reduces viability of KKLEB cystic fibrosis airway cells | KKLEB CF airway cells viability, ATPlite luminescence, overnight; hits give low values; cells stimulated with P. aeruginosa culture filtrate | activity change (cytotoxicity), % at 5 µM | actives 0.36% (n = 360,000) | AID 602141;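 active means corrected activity change at or below -50% at 5 µM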
HIF-2a inh – HIF-2a inhibition; 786-0 RCC cells HIF-2a reporter, luciferase luminescence, overnight; inhibition, % at 18.8 µM; actives 0.72% (n = 360,000);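 active means inhibition of the luminescence signal of 40% or more relative to plate controls, in a single-dose primary screen at 18.75 µM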
Peg3 prom inh – reduces Peg3 promoter-driven luciferase expression in HeLa; HeLa PEG-Prom luciferase reporter, luminescence, overnight; inhibition, % at 20 µM; actives 1.7% (n = 360,000);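 active means inhibition of at least 50% at 20 µM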
CF NFkB block – blocks PAF-induced NF-kB reporter in cystic fibrosis cells. actives 0.86% (n = 360,000). KKLEB NF-kB-GFP reporter, GFP fluorescence overnight. AID 588850. inhibition, % at 5 µM;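 active means at least 50% inhibition at 5 µM, scaled per plate between neutral and stimulator controls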;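 further: PAF is a Pseudomonas aeruginosa culture filtrate used as stimulus; plate controls were PAF-stimulated DMSO wells for no effect and unstimulated DMSO wells for full effect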
TRPM1 prom inh – MITF TRPM1 promoter inhibition in SK-MEL-5 cells; actives 0.83% (n = 330,000); inhibition, % at 12.5 µM; AID 488899; SK-MEL-5 TRPM1 promoter luciferase, 24 h;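 active means mean inhibition across replicates of 60% or more, whatever share of single replicates reaches that level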
Mdm2-MdmX confirm – Mdm2/MdmX (human) interaction inhibition, confirmed; shares compounds with HIF-2a inh; SaOS-2 split-luciferase Mdm2/MdmX complementation, luminescence; inhibition, % at 8 µM; actives 99% (n = 740); AID 504601;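 active means mean inhibition of the luminescence signal across two replicates at or above 26 percent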
HIF-2a inh conf – confirmation of HIF-2a inhibitors. actives 56% (n = 1,800). 786-0 RCC cells, HIF-2a luciferase reporter luminescence, overnight. inhibition, % at 18.8 µM. shares compounds with HIF-2a inh;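 active means mean inhibition across four replicates of at least 40 percent at the single tested concentration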
HIF-1a counter – counter-screen for HIF-2a inhibitors: HIF-1a inhibition in MiaPaCa-2 cells. shares compounds with HIF-2a inh. MiaPaCa-2 HIF-1a luciferase reporter, desferoxamine, overnight. inhibition, % at 18.8 µM. actives 72% (n = 1,800);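 active means mean inhibition of the reporter signal across four replicates at the single tested dose of 50% or more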
* marks the source's active call; other numbers are inactive results; nt = no result shown; ! = not active in a repeat. Hits are enriched below; roughly 3.1% of the tested compounds scored in any of these assays.

SMILES	ABHD5 PLIN5 PPI	KKLEB cytotox	HIF-2a inh	Peg3 prom inh	CF NFkB block	TRPM1 prom inh	Mdm2-MdmX confirm	HIF-2a inh conf	HIF-1a counter
O=C(NCc1ccccc1)c1c(Cl)nc(Cl)c(Cl)c1Cl	2.2	-32.9	37.0	101.7*	26.7	76.9*	103.2*	nt	nt
CC(NC(=S)NCCN1CCOCC1)C12CC3CC(CC(C3)C1)C2 (stereo not given)	-1.2	-10.8	13.7	2.2	-11.2	-9.4	nt	nt	nt
Nc1cccnc1S(=O)(=O)c1ccccc1	1.7	4.5	20.2	-0.8	0.0	-10.8	nt	nt	nt
CCCOc1ccc(C(=O)C(CN2CCCC2)c2ccccc2)cc1 (stereo not given)	-0.6	-61.0*	85.5*	108.5*	38.5	77.4*	nt	-17.7	103.9*
CCN1CCN(Cc2ccc(NC(=O)c3ccc(C)c(NC(=O)c4c[nH]c5cc(C(F)(F)F)ccc5c4=O)c3)cc2C(F)(F)F)CC1	12.4	-83.1*	67.4*!	102.8*	94.5*	103.1*	102.0*	11.1	100.9*
CCN1CCN(c2nc(Nc3ccc(NC(C)=O)cc3)nc(Nc3ccc(NC(C)=O)cc3)n2)CC1	-2.4	0.0	67.7*	6.5	-2.4	5.0	nt	-5.4	9.3
CCCNC(=O)c1ccccc1NC(=O)c1ccc2c(c1)NC(=O)C(C)S2 (stereo not given)	-0.8	-21.3	-14.3	9.6	-6.1	1.7	nt	nt	nt
COc1ccc(-c2[nH]ncc2-c2ccc(Cl)cc2)c(O)c1	-3.0	-10.0	-8.9	42.1	21.4	6.9	nt	nt	nt
COc1ccc(/C=C/C(=O)c2oc3ccc(F)cc3c2C)cc1	-0.4	-10.2	-41.5	-3.7	-5.8	-5.3	nt	nt	nt
O=C1C(Cl)=C(N2CCN(Cc3ccccc3)CC2)C(=O)N1Cc1ccccc1	-2.5	-8.0	40.5*	43.9	9.7	3.8	nt	1.8	26.3
CCN1CCN(c2ccc(NC(=O)c3ccc([N+](=O)[O-])o3)cc2Cl)CC1	-0.1	-43.5	63.7*	102.1*	89.2*	70.9*	nt	49.0*	57.8*
Oc1ccccc1CNc1ccc(Br)cn1	-5.3	-21.5	-214.1	-268.3	-10.9	-50.0	31.5*	nt	nt
COC(=O)/C=C/CC(C)OS(N)(=O)=O (stereo not given)	-0.6	7.0	-5.6	-0.5	-15.6	7.8	nt	nt	nt
CCOC(=O)C1CCN(C(=O)CCc2c(C)nc3cc(-c4ccccc4)nn3c2C)CC1	-3.4	-5.3	68.6*	-50.3	19.6	30.1	nt	84.5*	44.9
NS(=O)(=O)c1ccc(CNc2nc(-c3cccnc3)nc3ccccc23)cc1	0.8	-5.5	1.4	-59.2	-13.2	7.0	nt	nt	nt
CCCCCCCCCn1c2c(c(=N)c3c1CCC3)CCC2	21.3	-62.0*	20.9	65.6*	55.4*	78.3*	101.5*	nt	nt
O=C(NCCC1CCCCN1S(=O)(=O)c1cccs1)C(=O)Nc1cccc(F)c1 (stereo not given)	-2.4	8.4	-57.5	4.6	-18.8	-6.0	nt	nt	nt
Cc1ccc[n+](CC(=O)Nc2cc(C(F)(F)F)ccc2Cl)c1	-8.0	-1.0	13.2	-5.4	-0.9	-4.1	nt	nt	nt
Nc1ccc(C=C2C=Cc3ccccc32)cc1	3.1	-4.6	-120.3	-246.3	-24.8	-15.2	nt	nt	nt
COc1cc(CNCCc2ccc(S(N)(=O)=O)cc2)ccc1OCc1ccc(Cl)cc1	15.2	-24.4	74.8*	92.2*	19.8	-11.1	nt	-7.9	93.5*
N#Cc1ccc(Cl)cc1NC(=O)CNCc1cccs1	-0.7	3.7	-10.4	11.5	-22.1	-8.6	nt	nt	nt
COCCn1c(C)cc(C(=O)COC(=O)c2n[nH]c3ccccc23)c1C	5.3	-58.7*	47.4*	-10.1	9.8	-2.3	nt	44.9*	30.9
Cc1cc(O)c(C(C)C)cc1C1(c2cc(C(C)C)c(O)cc2C)OC(=O)c2ccccc21	7.5	0.7	50.0*	111.3*	33.3	56.8	nt	62.8*	107.3*
